Assay results: PubChem BioAssay (EPA / NIEHS)
Values joined by “and” are separate entries in the source; they are usually repeats but may differ in a detail not shown here. Equal entries are not always repeated. Records with an inconclusive call do not appear. The source holds several records for some structures; these can differ, active in one and inactive in another. Active and inactive are the calls of the source. Rule for the calls: active = hit-call score of the fitted dose curve at least 0.9, where 1 is the maximum; inconclusive = response in the unintended direction; inactive = score below 0.9.

Test system: not listed separately
Test: TOX21_p53_BLA_p2_viability: Viability Assessment in the Tox21 HCT-116 p53 Agonism Beta-lactamase Assay, Phase 2 (AID 2283591);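 note: compound exposure lasted 16 h at 37 °C; actives lower the ATP signal meaning cytotoxicity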
Summary of the method: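 HCT-116 p53-bla cells (4000/well) rested 5 h at 37C, then received compounds in DMSO (217-fold dilution) for 16 h at 37C, 5% CO2. After the CCF4 read, CellTiter-Glo was added; ATP luminescence was read after 30 min at room temperature.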

Compound	outcome	AC50
C=CCN=C=S	inactive	
COC(=O)c1cc(Oc2ccc(Cl)cc2Cl)ccc1[N+](=O)[O-]	inactive	
O=S1OC[C@@H]2[C@H](CO1)[C@]1(Cl)C(Cl)=C(Cl)[C@@]2(Cl)C1(Cl)Cl (some centres undefined)		67.1 µM (active)
O=c1[nH]c2ccccc2n1C1CCN(CCCC(c2ccc(F)cc2)c2ccc(F)cc2)CC1		13.8 µM (active) and 30.1 µM (active)
C[CH2][Hg][S]c1ccccc1C(=O)O		32 µM (active) and 18.4 µM (active)
CC(O)(CS(=O)(=O)c1ccc(F)cc1)C(=O)Nc1ccc(C#N)c(C(F)(F)F)c1 (centres undefined)	inactive	
O=[N+]([O-])c1ccc(Cl)c([N+](=O)[O-])c1		45.5 µM (active) and 39.7 µM (active)
O=C(O)CC(O)(CC(=O)O)C(=O)O	inactive	
O=c1oc2ccccc2c(O)c1C(CC(O)c1ccc(-c2ccc(Br)cc2)cc1)c1ccccc1 (centres undefined)	inactive	6.09 µM (active)
CCOC(=O)OC1=C(c2cc(C)ccc2C)C(=O)NC12CCC(OC)CC2 (centres undefined)	inactive	
O=[N+]([O-])c1ccc(Nc2ccccc2)cc1		32.5 µM (active)

Target: Cellular tumor antigen p53 (Homo sapiens) (UniProt P04637)
Test: TOX21_p53_BLA_p2_ratio: Tox21 HCT-116 p53 Agonism Beta-lactamase Assay, Ratio, Phase 2 (AID 2283592)
Summary of the method: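 HCT116 cells carrying a p53-responsive beta-lactamase reporter were plated, incubated 5 h at 37C, then dosed with compounds in DMSO (217-fold dilution) for 16 h. CCF4-AM substrate was added for 2 h at room temperature; the 460/530 nm emission ratio gave gain-of-signal activity relative to DMSO.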

Sequence of Cellular tumor antigen p53 (Homo sapiens) (P04637 whole entry, looked up): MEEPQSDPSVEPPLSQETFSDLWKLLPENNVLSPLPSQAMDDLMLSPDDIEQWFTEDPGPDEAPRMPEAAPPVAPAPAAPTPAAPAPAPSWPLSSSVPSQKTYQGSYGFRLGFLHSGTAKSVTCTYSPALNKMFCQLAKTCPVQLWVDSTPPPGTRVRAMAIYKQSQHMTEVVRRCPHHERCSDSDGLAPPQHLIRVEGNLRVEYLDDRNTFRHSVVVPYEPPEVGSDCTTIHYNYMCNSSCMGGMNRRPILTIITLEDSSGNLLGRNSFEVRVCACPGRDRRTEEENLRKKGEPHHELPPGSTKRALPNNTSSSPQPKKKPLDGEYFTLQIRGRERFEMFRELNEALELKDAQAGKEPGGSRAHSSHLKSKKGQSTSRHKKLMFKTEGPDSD

Compound	outcome	AC50
C=CCN=C=S	inactive	
COC(=O)c1cc(Oc2ccc(Cl)cc2Cl)ccc1[N+](=O)[O-]	inactive	
O=S1OC[C@@H]2[C@H](CO1)[C@]1(Cl)C(Cl)=C(Cl)[C@@]2(Cl)C1(Cl)Cl (some centres undefined)	inactive	
O=c1[nH]c2ccccc2n1C1CCN(CCCC(c2ccc(F)cc2)c2ccc(F)cc2)CC1	inactive	39.4 µM (active)
C[CH2][Hg][S]c1ccccc1C(=O)O	inactive	2.74 µM (active)
CC(O)(CS(=O)(=O)c1ccc(F)cc1)C(=O)Nc1ccc(C#N)c(C(F)(F)F)c1 (centres undefined)	inactive	
O=[N+]([O-])c1ccc(Cl)c([N+](=O)[O-])c1	inactive	75.5 µM (active)
O=C(O)CC(O)(CC(=O)O)C(=O)O	inactive	
O=c1oc2ccccc2c(O)c1C(CC(O)c1ccc(-c2ccc(Br)cc2)cc1)c1ccccc1 (centres undefined)	inactive	
CCOC(=O)OC1=C(c2cc(C)ccc2C)C(=O)NC12CCC(OC)CC2 (centres undefined)		46.1 µM (active)
O=[N+]([O-])c1ccc(Nc2ccccc2)cc1	inactive	72.5 µM (active)

Test system: not listed separately
Test: TOX21_p53_BLA_p3_viability: Viability Assessment in the Tox21 HCT-116 p53 Agonism Beta-lactamase Assay, Phase 3 (AID 2283593);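 note: cells exposed to compound for 16 h before reading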
Summary of the method: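 HCT-116 cells (4000/well) rested 5 h at 37C, then got DMSO compounds by pin tool (217-fold dilution) for 16 h at 37C, 5% CO2. After the bla read, CellTiter-Glo was added and luminescence read at 30 min, room temperature.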

Compound	outcome	AC50
C=CCN=C=S	inactive	
COC(=O)c1cc(Oc2ccc(Cl)cc2Cl)ccc1[N+](=O)[O-]	inactive	
O=S1OC[C@@H]2[C@H](CO1)[C@]1(Cl)C(Cl)=C(Cl)[C@@]2(Cl)C1(Cl)Cl (some centres undefined)		84.1 µM (active)
O=c1[nH]c2ccccc2n1C1CCN(CCCC(c2ccc(F)cc2)c2ccc(F)cc2)CC1		67.5 µM (active) and 35.3 µM (active)
C[CH2][Hg][S]c1ccccc1C(=O)O		46.1 µM (active) and 6.74 µM (active)
CC(O)(CS(=O)(=O)c1ccc(F)cc1)C(=O)Nc1ccc(C#N)c(C(F)(F)F)c1 (centres undefined)	inactive	
O=[N+]([O-])c1ccc(Cl)c([N+](=O)[O-])c1		86.3 µM (active) and 41.1 µM (active)
O=C(O)CC(O)(CC(=O)O)C(=O)O	inactive	
O=c1oc2ccccc2c(O)c1C(CC(O)c1ccc(-c2ccc(Br)cc2)cc1)c1ccccc1 (centres undefined)	inactive	15.2 µM (active)
CCOC(=O)OC1=C(c2cc(C)ccc2C)C(=O)NC12CCC(OC)CC2 (centres undefined)	inactive	
O=[N+]([O-])c1ccc(Nc2ccccc2)cc1	inactive	61 µM (active)

Target: Cellular tumor antigen p53 (Homo sapiens) (UniProt P04637)
Test: TOX21_p53_BLA_p3_ratio: Tox21 HCT-116 p53 Agonism Beta-lactamase Assay, Ratio, Phase 3 (AID 2283596)
Summary of the method: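 HCT116 p53-bla cells (4000/well) given compound in DMSO (217-fold dilution) after 5 h, incubated 16 h at 37C. CCF4-AM substrate 2 h at room temperature; 460/530 nm emission ratio, gain fitted against DMSO.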

Compound	outcome	AC50
C=CCN=C=S	inactive	
COC(=O)c1cc(Oc2ccc(Cl)cc2Cl)ccc1[N+](=O)[O-]	inactive	
O=S1OC[C@@H]2[C@H](CO1)[C@]1(Cl)C(Cl)=C(Cl)[C@@]2(Cl)C1(Cl)Cl (some centres undefined)	inactive	
O=c1[nH]c2ccccc2n1C1CCN(CCCC(c2ccc(F)cc2)c2ccc(F)cc2)CC1		83.6 µM (active) and 43.4 µM (active)
C[CH2][Hg][S]c1ccccc1C(=O)O		221 nM (active) and 970 nM (active)
CC(O)(CS(=O)(=O)c1ccc(F)cc1)C(=O)Nc1ccc(C#N)c(C(F)(F)F)c1 (centres undefined)	inactive	
O=[N+]([O-])c1ccc(Cl)c([N+](=O)[O-])c1	inactive	
O=C(O)CC(O)(CC(=O)O)C(=O)O	inactive	
O=c1oc2ccccc2c(O)c1C(CC(O)c1ccc(-c2ccc(Br)cc2)cc1)c1ccccc1 (centres undefined)		43.4 µM (active) and 22.3 µM (active)
CCOC(=O)OC1=C(c2cc(C)ccc2C)C(=O)NC12CCC(OC)CC2 (centres undefined)		52.6 µM (active)
O=[N+]([O-])c1ccc(Nc2ccccc2)cc1		42.4 µM (active) and 90.9 µM (active)

Test system: not listed separately
Test: TOX21_p53_BLA_p4_viability: Viability Assessment in the Tox21 HCT-116 p53 Agonism Beta-lactamase Assay, Phase 4 (AID 2283597);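 note: hits lower the luminescence signal meaning cytotoxicity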
Summary of the method: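 HCT116 p53-bla cells (4000/well) rested 5 h at 37C, then received compounds in DMSO (217-fold dilution) for 16 h at 37C, 5% CO2. CellTiter-Glo was added after the CCF4-AM read, and luminescence was read after 30 min at room temperature.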

Compound	outcome	AC50
C=CCN=C=S	inactive	
COC(=O)c1cc(Oc2ccc(Cl)cc2Cl)ccc1[N+](=O)[O-]	inactive	
O=S1OC[C@@H]2[C@H](CO1)[C@]1(Cl)C(Cl)=C(Cl)[C@@]2(Cl)C1(Cl)Cl (some centres undefined)		83.6 µM (active)
CC(O)(CS(=O)(=O)c1ccc(F)cc1)C(=O)Nc1ccc(C#N)c(C(F)(F)F)c1 (centres undefined)	inactive	
O=C(O)CC(O)(CC(=O)O)C(=O)O	inactive	
O=c1oc2ccccc2c(O)c1C(CC(O)c1ccc(-c2ccc(Br)cc2)cc1)c1ccccc1 (centres undefined)	inactive	10.4 µM (active)
CCOC(=O)OC1=C(c2cc(C)ccc2C)C(=O)NC12CCC(OC)CC2 (centres undefined)	inactive	
